73 compounds from PubChem BioAssay AID1240 (Sanford-Burnham Center for Chemical Genomics, 2008) can be followed below.

The structures appear in SMILES notation. About 800 (1.6%) of roughly 50,000 compounds showed an effect of 50% or more. The sample holds strong results, similar compounds and a random draw of the others, so the mix is not that of the screen.

Sequence of Bcl-2-like protein 10 (Homo sapiens) (Q9HD36 whole entry, looked up): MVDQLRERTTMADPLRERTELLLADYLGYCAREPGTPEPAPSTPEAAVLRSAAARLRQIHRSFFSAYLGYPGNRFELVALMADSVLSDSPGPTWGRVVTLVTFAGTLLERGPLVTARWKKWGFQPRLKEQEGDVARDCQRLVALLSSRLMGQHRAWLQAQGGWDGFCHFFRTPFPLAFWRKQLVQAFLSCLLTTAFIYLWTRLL

The test addresses Bcl-2-like protein 10 (Homo sapiens) (UniProt Q9HD36). Description: Phenotype converters, Bcl-B/TR3 peptide binding displacement, primary biochemical FP (AID 1240).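 Further: 0% = Bcl-B with tracer peptide and DMSO and 100% = tracer peptide lacking Bcl-B.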 The following applies: GST-Bcl-B / FITC-TR3 peptide fluorescence polarization; stronger effect = higher value; compound at 3.75 mg/L. (Polarisation of emitted light reports the rotation of a fluorescent probe.)
Turning to `COc1ccc(CNC(=O)Cc2ccc(Br)cc2)cc1`, the displacement is 0%.

In the case of `COc1ccc(Cl)cc1NC(=O)c1cc(-c2cccs2)nc2ccccc12`, the displacement was 8.5%.

As to `Cc1cc([N+](=O)[O-])ccc1-c1ccc(C(=O)Nc2ccc(Cl)cn2)o1`, the displacement amounted to 50.1%.

For the compound `CC(=O)Oc1ccc2c(c1)oc(=O)c1c3cc(OC(C)=O)c(OC(C)=O)cc3oc21`, the displacement is 12.7%.

`CC(C)CNC(=O)c1cccc(NC(=O)CN2C(=O)c3ccccc3C2=O)c1`: the displacement is 13.8%.

`CCCSc1nnc2n(-c3ccc(OC)cc3)c(=O)c3c4c(sc3n12)CCCC4`: the displacement was 34.9%.

Regarding `CC1=C(C(=O)Nc2ccc(C)cc2)C(c2ccc([N+](=O)[O-])cc2)NC(=O)N1` (stereo not drawn), the displacement was determined as -3.6%.

Consider `COc1ccccc1NC(=O)c1c(NC(=O)Cc2ccccc2)sc2c1CCCCC2`, for which the displacement came to 9.3%.

Consider `COc1ccc2noc3c2c1C(=O)c1ccccc1-3`, for which the displacement was found to be 127%.

For the compound `CCOC(=O)C1=C(C)N=c2s/c(=C\c3cccc([N+](=O)[O-])c3)c(=O)n2C1c1ccccc1F` (stereo not drawn), the displacement is 138%.

On to `CSC(=O)NC1(Cc2ccc(O)cc2)CCCCC1`, for which the displacement is -4.1%.

Take `O=C(Nc1ccc(-c2nc3ccccc3[nH]2)cc1)c1cccs1`: the displacement is -7.9%.

With `COc1ccc(/C=C2\C=C(c3ccc(Cl)cc3)OC2=O)cc1[N+](=O)[O-]`, the displacement turned out to be 36.4%.

`COc1c(Cl)cc(C(=O)Nc2cc(-c3nc4cc(Cl)ccc4o3)ccc2C)cc1Cl`: the displacement is 7.7%.

Take `Cc1c(NC(=O)c2ccc(-c3cccc([N+](=O)[O-])c3)o2)cccc1-c1nc2ccccc2s1`: the displacement was found to be 3.7%.

As for `COc1ccc(NC(=O)c2ccc(N(Cc3ccc(Cl)cc3)S(C)(=O)=O)cc2)c(OC)c1`, the displacement was 26.7%.

On to `CCOC(=O)C1=C(C)N=c2s/c(=C\c3ccccc3)c(=O)n2C1c1ccc(Cl)cc1` (stereo not drawn), for which the displacement stood at 3.8%.

For the compound `Cc1ccc(OCCn2cc(C=C3C(=O)NC(=O)NC3=O)c3ccccc32)cc1C`, the displacement came to 79.3%.

Regarding `CCOC(=O)C1=C(O)CSC1=Nc1ccc(C)cc1`, the displacement is -15.6%.

On to `C=CCn1c(Cc2ccccc2)n[nH]c1=S`, for which the displacement was determined as -5.1%.

In the case of `Cc1c(C(=O)O)cccc1-n1c(=O)c2cc3c(=O)n(-c4cccc(C(=O)O)c4C)c(=O)c3cc2c1=O`, the displacement was 14%.

In the case of `O=C(N1CCCCC1)C12CC3CCC(CC(C3)C1)C2`, the displacement was 6.3%.

Regarding `CCC1=NN2C(=N)/C(=C/c3ccc(-c4ccc([N+](=O)[O-])cc4Cl)o3)C(=O)N=C2S1`, the displacement is 15.1%.

In the case of `Cc1cc(/C=C2/NC(=O)NC2=O)c(C)n1-c1ccc(Cl)cc1`, the displacement is 10.7%.

As for `Cc1ccc(NC(=O)COC(=O)c2ccn(C)n2)cc1`, the displacement is 13.5%.

In the case of `N#C/C(=C\c1ccc(-c2ccc(Cl)cc2)o1)c1ccc(Cl)cc1`, the displacement worked out at 123%.

Turning to `OCCCc1nc2ccccc2n1Cc1ccccc1`, the displacement was 2.4%.

As to `COC(=O)c1cc(N=NC2=C(O)CC(C)(C)CC2=O)cc(C(=O)OC)c1`, the displacement was -7.3%.

Turning to `O=c1oc2ccccc2cc1-c1nn(-c2ccccc2)cc1/C=N/O`, the displacement amounted to 53%.

On to `O=C1NC(=Nc2ccc(O)cc2)S/C1=C/C=C/c1ccccc1`, for which the displacement is -5.6%.

As for `N#C/C(=N\Nc1ccccc1F)c1nc(-c2ccccc2)cs1`, the displacement was 7.2%.

`NC1=NC(=O)/C(=C\c2ccc(-c3ccc([N+](=O)[O-])cc3)o2)S1`: the displacement is 3.2%.

Consider `Cc1ccc2nc(/C(C#N)=C/c3cc(Br)ccc3OCc3ccccc3)[nH]c2c1`, for which the displacement is -2.3%.

Take `COc1cc(/C=N/N2C(=O)C3C4C=CC(CC4)C3C2=O)cc(I)c1O` (stereo not drawn): the displacement was 3.3%.

Turning to `CCOC(=O)C1=C(C)N=c2s/c(=C\c3ccc(Br)o3)c(=O)n2C1c1cccc(OC)c1` (stereo not drawn), the displacement worked out at 10.7%.

For `O=C(N/N=C/c1ccc([N+](=O)[O-])o1)c1ccc(Cl)c(Cl)c1`, the displacement was 19%.

Turning to `COc1ccc(Cl)cc1NS(=O)(=O)c1cccc([N+](=O)[O-])c1`, the displacement worked out at 72.8%.

On to `Cc1nc(C)c(/C(O)=C/c2nc3ccccc3[nH]c2=O)o1`, for which the displacement is -8.5%.

`COc1ccc(CCNC(=O)c2ccc(Cl)c(Cl)c2)cc1OC`: the displacement was found to be 6%.

Regarding `CCOc1ccc(S(=O)(=O)NCc2ccccc2Cl)c2ccccc12`, the displacement is 3.4%.

`O=C(O)CCC(=O)Nc1ccc2nn(-c3ccccc3)nc2c1`: the displacement was found to be 3.6%.

In the case of `Cc1ccc(S(=O)(=O)Oc2ccc(/C=C3/SC(=S)N(C)C3=O)cc2)cc1`, the displacement is -3.3%.

Take `O=C(Cn1cc(/C=C2/C(=O)NC(=O)N(c3ccccc3F)C2=O)c2ccccc21)Nc1ccccc1`: the displacement was determined as 51.1%.

Take `COc1c(Cl)ccc(Cl)c1C(=O)Nc1ccc(I)cc1`: the displacement came out at -9.5%.

As for `O=C(Nc1ccc(Cc2ccncc2)cc1)c1ccc(-c2ccc(Br)cc2)o1`, the displacement was determined as 109%.

Regarding `CCOC(=O)C1=C(C)N=c2s/c(=C\c3ccc(N(CC)CC)o3)c(=O)n2C1c1ccc(OC)c(OC)c1` (stereo not drawn), the displacement was -25%.

As for `Cc1ccc(/C=C/C(=O)Nc2cccc3ccccc23)o1`, the displacement was determined as -7.3%.

`CCOc1ccc(N2C(=O)C3CC=CCC3C2=O)cc1` (stereo not drawn): the displacement turned out to be 14.7%.

For the compound `Brc1ccc(C=NN2CCN(Cc3ccccc3)CC2)cc1`, the displacement is -17.6%.

For the compound `CC(C)C1=NN2C(=N)/C(=C/c3ccc(-c4cccc(C(=O)O)c4)o3)C(=O)N=C2S1`, the displacement amounted to -26.4%.

On to `Cc1ccc(-c2csc(NC(=O)c3ccc(S(=O)(=O)N4CCCCCC4)cc3)n2)cc1`, for which the displacement amounted to -19%.

Take `O=C(COc1ccc(I)cc1)N/N=C/c1ccc(-c2ccc([N+](=O)[O-])cc2)o1`: the displacement worked out at 59%.

For the compound `COc1ccc(/C=C/C=C2\NC(=S)NC2=O)cc1`, the displacement is 128%.

On to `NS(=O)(=O)c1ccc(N/C=C/C(=O)c2ccco2)cc1`, for which the displacement amounted to 74.8%.

Consider `CC(=O)C12CCCCC1CC1C3CC(C)[C@@]4(O)CC(O)CCC4(C)C3CCC12C` (stereo partly drawn), for which the displacement amounted to 0%.

Turning to `COc1cc([N+](=O)[O-])ccc1-c1ccc(/C=C2\C(=O)NC(=O)N(c3ccc(Cl)cc3)C2=O)o1`, the displacement is 14%.

For the compound `CCOc1ccccc1/C=C1\C(=O)NC(=O)N(c2ccc(Br)c(C)c2)C1=O`, the displacement amounted to -7.9%.

Turning to `CCOC(=O)COc1ccc2cc(-c3nc4ccccc4[nH]3)c(=O)oc2c1`, the displacement stood at 7.3%.

In the case of `O=C1C2ON(c3ccccc3)C(c3ccco3)C2C(=O)N1c1ccc(N2CCOCC2)cc1` (stereo not drawn), the displacement stood at 2.3%.

Consider `COc1ccccc1NC(=O)C1=C(C)NC(=O)NC1c1cccc([N+](=O)[O-])c1` (stereo not drawn), for which the displacement worked out at -7.1%.

Consider `Cc1cccc(/C=C2/SC(=S)N(CN3CCCCC3)C2=O)c1`, for which the displacement is 11.3%.

Consider `CCN1C(=O)c2cccc3c(NC(=O)c4cccs4)ccc1c23`, for which the displacement is -29.9%.

Take `Cc1cccn2c(=O)c(/C=C3\SC(=S)N(C(C)c4ccccc4)C3=O)c(NCCCn3ccnc3)nc12` (stereo not drawn): the displacement is 8.8%.

In the case of `Cc1cc(C)cc(N2C(=O)NC(=O)/C(=C\c3cn(C)c4ccccc34)C2=O)c1`, the displacement came to 144%.

`N#C/C(=C\c1ccc(O)cc1)c1nc(-c2ccc(-c3ccccc3)cc2)cs1`: the displacement turned out to be 21.6%.

Consider `CCOC(=O)C1=C(C)N=c2s/c(=C\c3ccc(Br)o3)c(=O)n2C1c1ccc(F)cc1` (stereo not drawn), for which the displacement was 11.2%.

For `CCOC(=O)c1c(NC(=O)CC2Nc3cc(C)c(C)cc3NC2=O)sc2c1CCCC2` (stereo not drawn), the displacement is 48.8%.

On to `Cc1ccc(/C=C/C(=O)Nc2ccc([N+](=O)[O-])cc2)o1`, for which the displacement came to 11.8%.

Take `CCN(CC)c1ccc(/C=C(\C#N)C(=O)Nc2ccc(OC)cc2)c(OC)c1`: the displacement turned out to be -6.6%.

On to `N#C/C(=C\c1cccs1)c1nc2ccccc2s1`, for which the displacement was -12.5%.

Consider `C=CCN1C(=O)/C(=C\c2ccc(OCc3cccc4ccccc34)cc2)SC1=S`, for which the displacement came to 87.1%.

For the compound `COc1ccc(C(=O)Nc2cccc(S(N)(=O)=O)c2)cc1`, the displacement was -5.8%.

`Cc1ccc(C)c(NC(=O)C2C3C4CCC(C4)C23)c1` (stereo not drawn): the displacement is -7.2%.
